Compound activity from PubChem BioAssay.
Many of the other results were omitted from the sample, so hits are more common in it than they were.
GluA2 TARP mod – modulates AMPAR-stargazin complexes; calls only at 30 µM; HEK293 GluA2+stargazin, membrane potential dye (FDSS), glutamate EC50; hits were called plate by plate, in both directions; O88602+P19491; 40,000 tested, 3.5% active; AID 1259245;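 active = any of four per-well response measures lying three or more SD from its plate-wide compound average, in either direction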
GIRK2 activator – GIRK2 channel activators by thallium flux | 34,000 tested, under 10 active | P48051 | HEK293 GIRK2/NPY4 cells, thallium flux fluorescence | activation (% efficacy), % for hits at 37.5 µM;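 active = primary screen hit, no activity in plain HEK293 cells, and in GIRK2-only cells above 5% efficacy rising with concentration; inactive = the rest, including fluorescent compounds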;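 note: efficacy is normalized control-subtracted fluorescence 15 s after thallium addition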
Target sequence (P48051 whole entry, looked up): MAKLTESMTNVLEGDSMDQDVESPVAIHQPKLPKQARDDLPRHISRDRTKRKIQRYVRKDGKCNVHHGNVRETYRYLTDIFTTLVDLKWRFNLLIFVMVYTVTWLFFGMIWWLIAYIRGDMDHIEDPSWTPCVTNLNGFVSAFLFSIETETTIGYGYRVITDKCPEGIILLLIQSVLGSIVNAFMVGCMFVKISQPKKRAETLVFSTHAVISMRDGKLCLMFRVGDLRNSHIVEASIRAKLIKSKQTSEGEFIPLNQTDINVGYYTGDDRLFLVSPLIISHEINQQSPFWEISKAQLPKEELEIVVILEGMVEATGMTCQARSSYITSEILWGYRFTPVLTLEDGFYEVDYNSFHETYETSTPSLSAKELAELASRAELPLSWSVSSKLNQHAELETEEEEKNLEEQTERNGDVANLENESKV
Each line names hits and unclear results; the compound was inactive in the other large screens.

CC(=O)N1CCc2c(sc(NC(=O)c3ccc(S(=O)(=O)C(C)C)cc3)c2C(N)=O)C1	GluA2 TARP mod active
O=C(Nc1ccc(Nc2ccccc2)cc1)c1ccoc1	GluA2 TARP mod active
COC(=O)c1c(NC(=O)c2cc3ccccc3oc2=O)sc2c1CCC2	none (no result: GIRK2 activator)
COc1ccc(-c2cc(CC(=O)Nc3ccccc3C)no2)cc1	none
CC1CCCN(C(=O)CN2CCN(c3ccc(F)c(F)c3)C2=O)C1 (configuration not stated)	none
CC(C(=O)N1CCN(c2cccc(Cl)c2)CC1)c1ccc([N+](=O)[O-])cc1 (configuration not stated)	GluA2 TARP mod active (no result: GIRK2 activator)
Cc1c(Cl)cccc1S(=O)(=O)N(Cc1ccsc1)C1CC1	none (no result: GluA2 TARP mod)
CCC(=O)Nc1ccc2c(c1)N(C(=O)C1CCCC1)CC2	none (no result: GluA2 TARP mod)
CNC(=O)c1nsc(C(=O)NCc2ccc(OC)c(OC)c2)c1N	GluA2 TARP mod active
COC(=O)NCC1CCN(C(=O)Nc2ccccc2OC)CC1	none
O=S(=O)(NCC(c1cccs1)N1CCOCC1)c1ccc2c(c1)OCCO2 (configuration not stated)	none (no result: GIRK2 activator)
COc1ccc(S(=O)(=O)NCC2CCN(C3CCCC3)CC2)c(C)c1	none
CSc1ccccc1NC(=O)C(=O)NCC1CCN(C(=O)c2cccnc2)CC1	none
CC(=O)c1ccc(S(=O)(=O)N2CCN(c3ccc4nnc(C)n4n3)CC2)cc1	none
O=S(=O)(/C=C/c1ccccc1)N1CCN(c2ccc3nnc(-c4ccco4)n3n2)CC1	GluA2 TARP mod active
Cn1cccc1CN(C(=O)C(C)(C)Oc1ccc(Cl)cc1)C1CC1	none (no result: GluA2 TARP mod)
O=C(Nc1ccccn1)c1ccc(S(=O)(=O)Nc2cccnc2)o1	none
COc1ccc(S(=O)(=O)NCC(O)c2ccc(C(F)(F)F)cc2)cc1Cl (configuration not stated)	GluA2 TARP mod active (no result: GIRK2 activator)
Cc1cnc2c(c1SCC(=O)NC1CCCC1)c(=O)n(C)c(=O)n2C	none
COc1ccccc1-n1nnc(C(=O)Nc2ccccc2SC)c1C	none
O=C(NCc1ccccc1Cl)C1CCN(C(=O)Nc2cccs2)CC1	none
O=C(Nc1ccc2c(c1)CN(C(=O)c1ccco1)CC2)c1ccc2nsnc2c1	GluA2 TARP mod active
CCc1nnc(NS(=O)(=O)c2ccc(NC(=O)C3=COCCO3)cc2)s1	none (no result: GIRK2 activator)
O=C(c1ccccc1)c1ccc(OCC(O)CN2CCN(c3ccccc3F)CC2)cc1 (configuration not stated)	none
O=C(CCCCn1c(=O)c2ccccc2n(CC(=O)NC2CCCCC2)c1=O)NC1CCCCC1	GluA2 TARP mod active
Cc1cc(=O)oc2cc(OCC3CCNCC3)ccc12	GluA2 TARP mod active
O=C1CC(c2nc3ccccc3n2Cc2ccccc2)CN1Cc1ccccc1 (configuration not stated)	GluA2 TARP mod active (no result: GIRK2 activator)
O=C1Nc2c(c(=O)[nH]c(=O)n2Cc2ccccc2)C(c2ccco2)N1 (configuration not stated)	none
CC1=C(C(=O)Nc2ccc(F)cc2)C(c2cccnc2)C2=C(CC(c3ccccc3)CC2=O)N1 (configuration not stated)	none (no result: GIRK2 activator)
CCOC(=O)c1ccc(S(=O)(=O)N2CCN(c3ccc4nnc(CC)n4n3)CC2)cc1	none
Cc1ccc(CN2C(=O)CC(N3CCOCC3)C2=O)cc1 (configuration not stated)	none
CC(C)(C)N1CC(c2nc3ccccc3n2Cc2ccccc2)CC1=O (configuration not stated)	GluA2 TARP mod active (no result: GIRK2 activator)
Cc1nnsc1C(=O)Nc1ccc2c(c1)N(S(=O)(=O)c1ccc(F)cc1)CCC2	none
O=C(CCCS(=O)(=O)c1ccc(Cl)cc1)Nc1ccc([N+](=O)[O-])cc1	GluA2 TARP mod active (no result: GIRK2 activator)
CCc1cc(CC)n(-c2nc3c(c(=O)n(CC(C)C)c(=O)n3C)n2CCOC)n1	none (no result: GIRK2 activator)
Cc1cc(N2CCN(C(=O)COc3ncccn3)CC2)nc(N2CCCCC2)n1	none (no result: GluA2 TARP mod)
CCc1ccc(S(=O)(=O)N2CCN(c3ccc4nnc(-c5ccco5)n4n3)CC2)cc1	none
Cc1cc(-c2nnc(NC(=O)c3cccs3)o2)n(C)n1	none (no result: GluA2 TARP mod)
CCOc1ccc2ccccc2c1C(=O)NCc1ccsc1	GluA2 TARP mod active
COc1cccc(N2C(=O)c3cccc4c(N5CCCCCC5)ccc(c34)C2=O)c1	none (no result: GIRK2 activator)
CCCS(=O)(=O)N1CCCc2ccc(NS(=O)(=O)c3ccc(OCC(C)C)cc3)cc21	none (no result: GIRK2 activator)
O=C(Cn1c(=O)c(CNc2ccccc2)cc2cc3c(cc21)OCCO3)Nc1ccc2c(c1)OCCO2	none
COc1cc(C(=O)Nc2cccc(N3CCCCC3=O)c2)c([N+](=O)[O-])cc1OC	none
O=C(c1ccno1)N1CCN(c2nc3c(Cl)cccc3s2)CC1	none
O=C(Nc1ccc(OC(F)(F)F)cc1)c1ccc(S(=O)(=O)NCc2cccs2)o1	GluA2 TARP mod active
O=C(Nc1ccc(C(F)(F)F)cc1)c1ccc(S(=O)(=O)NCCc2ccccc2)o1	none
CCCc1c(C(=O)NCCO)nnn1-c1ccc(C)cc1	none
COc1cccc(C(=O)Nc2cccc(-c3ccc(=O)n(C)n3)c2)c1OC	none
CCOC(=O)C1=C(CS(=O)(=O)c2ccc(C)c(C)c2)NC(=O)NC1c1ccc(O)c(OC)c1 (configuration not stated)	none
COc1cc(NC(=O)CSc2ccc(NC(=O)C(C)C)nn2)cc(OC)c1	none
Cn1c(=O)[nH]c(=O)c2c1nc(SCCCO)n2CCCOc1ccccc1	none
CC(=O)OCCCCn1c(COc2ccccc2)nc2ccccc21	GluA2 TARP mod active
CCCc1c(C(=O)Nc2cccc(C(=O)OC)c2)nnn1-c1ccccc1	GluA2 TARP mod active
O=C(NCC1CCN(C(=O)/C=C/c2ccco2)CC1)c1cccc(Br)c1	none
COc1ccc(-c2nnc3ccc(OCCNC(=O)Nc4ccccc4C)nn23)cc1OC	GluA2 TARP mod active
Cc1noc(C)c1CCC(=O)Nc1ccc2cn[nH]c2c1	none
CCCCC(CC)CNC(=O)C1CCC(Cn2c(=S)[nH]c3ccccc3c2=O)CC1 (configuration not stated)	none
COc1ccccc1CNC(=O)C(=O)NCc1ccncc1	none
C=C(C)CN1CCN(c2cc(C)nc3c4c(C)cc(C)nc4nn23)CC1	GluA2 TARP mod active
COc1ccc(C2(CNS(=O)(=O)c3cccnc3)CCCC2)cc1	none
O=C(/C=C/c1ccco1)NCC1CCN(Cc2ccsc2)CC1	none (no result: GluA2 TARP mod)
CCCc1nnsc1C(=O)Nc1ccc2c(c1)CN(C(=O)c1ccco1)CC2	none
O=C(CSC1=Nc2cccnc2Nc2ccccc21)N1CCN(c2ccccc2)CC1	none
COc1ccc(C(=O)Nc2ccc3c(c2)CCC(=O)N3Cc2ccccc2)c(OC)c1OC	none
COc1cccc(/C=C2/SC(=S)N(c3ccc4c(c3)OCO4)C2=O)c1OC	GluA2 TARP mod active (no result: GIRK2 activator)
COC(=O)c1sccc1S(=O)(=O)N1CCN(c2ccccc2F)CC1	GluA2 TARP mod active (no result: GIRK2 activator)
CCCS(=O)(=O)N1CCc2ccc(NC(=O)c3ccno3)cc2C1	none
Cn1c(O)c(N=Nc2nc3c(c(=O)n(Cc4ccccc4)c(=O)n3C)n2C)c(=O)n(C)c1=O	GluA2 TARP mod active (no result: GIRK2 activator)
Cc1ccccc1NC(=O)C1OC2OC(C)(C)OC2C2OC(C)(C)OC12 (configuration not stated)	none (no result: GIRK2 activator)
CC1(C)C2CCC1(C)C(OCC(O)CN1CCN(CCO)CC1)C2 (configuration not stated)	none
CC(C)S(=O)(=O)c1cccc(C(=O)Nc2sccc2C#N)c1	none
COc1ccc(NC(=O)Cn2nc(SC)c(S(=O)(=O)c3ccccc3)c2N)c(OC)c1	GluA2 TARP mod active (no result: GIRK2 activator)
